# According to PubChem BioAssay AID1845225 (National Center for Advancing Translational Sciences (NCATS), 2023):
# Records with an inconclusive call do not appear. Unmarked numbers belong to inactive results. Activity calls are given as the source filed them. Calls come from the whole dose curve; as a rule, active = well fitted curve in the direction sought with a large enough effect; inconclusive = small, poorly fitted or top-dose-only effect, or effect the other way, or another doubt; inactive = no such curve, though single readings can be large or run the other way.
# Assay: Confirmatory redox qHTS assay for identification of artifact compounds.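 Note: 0% = DMSO and 100% = DA3003 at 10 µM.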
# Details: Amplex Red/HRP redox cycling with DTT, fluorescence; series mostly up to 39 µM
# Outline: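 Amplex Red (25 uM final) and HRP (250 mU/mL final) in HBSS, compound 15 min, then 250 uM DTT final 30 min, room temperature, dark; fluorescence 525/598 nm, normalized to DMSO and 10 uM DA3003, Hill fitted.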
SMILES,outcome,redox activity vs DA3003
COc1ccc(N2CCN(Cc3cc(=O)oc4ccc(OC)cc34)CC2)cc1,inactive,–
COc1cc2c(NC3CCN(C)CC3)nc(N3CCCN(C)CC3)nc2cc1OCCCCC(N)=O,inactive,–
Oc1ccc(CNc2cccc(F)c2F)c2cccnc12,inactive,–
Cc1ccc(C(=O)CSc2nc(-c3ccccc3)nc3c2CCCC3)c(C)c1,inactive,–
Cc1oc(-c2ccccc2)nc1CNC(=O)Nc1ccccc1,inactive,–
COc1cccc(-c2nc3cc(NC(=O)c4cccnc4)ccc3o2)c1,inactive,–
O=C(NNCNNC(=O)c1ccncc1)c1ccncc1,inactive,–
CCOC(=O)c1ccccc1NC(=O)Cn1c(=O)n(-c2cccc(C)c2)c(=O)c2c1c1cc(C)ccc1n2C,inactive,–
O=S(=O)(c1ccc(Cl)cc1)N1CCC(c2ccncc2)CC1,inactive,–
CCOC(=O)C1CCN(C(c2ccc(OCC)cc2)c2c(O)cc(C)n(CCOC)c2=O)CC1 (stereo not given),inactive,–
O=C(Cn1nc(-c2ccc(Cl)cc2)ccc1=O)NCCc1ccccc1,inactive,–
Cc1cccc(C(=O)NCCc2nc3ccccc3n2CCC(C)C)c1,inactive,–
COc1cc(OC)c(NC(=O)C(c2ccccc2)N2Cc3ccccc3C2=O)cc1Cl (stereo not given),inactive,–
CCc1ccc(CN(Cc2ccco2)C(=O)c2ccc(OC)cc2)cc1,inactive,–
O=C(Nc1ccc(Cl)cc1)N1CCC(c2ccccc2)C1 (stereo not given),inactive,–
O=C(CSc1nnc2scc(-c3ccc(Cl)cc3)n12)Nc1cccc(C(F)(F)F)c1,inactive,–
C=C[C@@]1(C)C[C@H](OC(=O)CSC(C)(C)CNC(=O)[C@@H](N)C(C)C)[C@@]2(C)C(C)CC[C@@]3(CCC(=O)[C@@H]32)[C@H](C)[C@H]1O (stereo not given in full),inactive,–
COc1ccc(NC(=O)N2CCc3c(sc4c3CCCC4)C2c2ccccc2OC)cc1 (stereo not given),inactive,–
COC(=O)c1c(OCc2ccccn2)cc(=O)n2c1CCN(C(=O)c1n[nH]c3c1CCCC3)CC2,inactive,–
CCOc1ccc(CCNC(=O)c2cnc3c(-c4ccccc4)c(C)nn3c2C)cc1OCC,inactive,–

SMILES,outcome,redox activity vs DA3003
COc1ccccc1CNC(=O)CCCn1c(=O)c2ccccc2n(CC(=O)Nc2ccc(C)cc2Cl)c1=O,inactive,–
O=C(Nc1ccc(C(F)(F)F)cc1)C1(c2cccs2)CCOCC1,inactive,–
O=C1CCc2cc(S(=O)(=O)Nc3cccc(F)c3)ccc2N1,inactive,–
CCCCCC(O)/C=C/C=C\CCCCCCCC(=O)O (stereo not given),–,-1.07% [at 0.303 µM]
O=C(NCCSc1c(-c2ccc(Br)cc2)[nH]c2ccccc12)c1ccc(S(=O)(=O)N2CCOCC2)cc1,inactive,–
CCOc1ccc(OCC)c(NS(=O)(=O)c2c(C)[nH]c(=O)[nH]c2=O)c1,inactive,–
Cc1cccc(NC(=O)CN2C(=O)C(c3ccc(F)cc3)=NC23CCCCCC3)c1,inactive,–
Cc1cc(NC(=O)c2ccc([S+](=O)([O-])NCc3ccc(Cl)c(Cl)c3)cc2)no1,inactive,–
O=C(CCn1c(=O)c2cccn2c2cccnc21)N1CCN(c2ccccc2F)CC1,inactive,–
C[C@@H]1CC2C3CCC4=CC(=O)C=C[C@]4(C)[C@@]3(F)C(O)C[C@]2(C)[C@@]1(O)C(=O)COC(=O)c1cccc(S(=O)(=O)O)c1 (stereo not given in full),inactive,–
CCCCCCCCOc1ccc(C(=O)O)cc1,inactive,–
COc1ccccc1Cn1c(CNS(=O)(=O)c2ccc3c(c2)CCCC3)nc2cccnc21,inactive,–
Cc1nc(-c2ccccc2C(C)C)nc(NCc2ccc(-c3cccnc3)cc2)c1C,inactive,–
COc1ccc(-c2nc(CS(=O)CC(=O)NCCc3ccccc3)c(C)o2)cc1OC (stereo not given),inactive,–
CCC(C)NC(=O)c1ccc2nc(-c3cccs3)c(-c3cccs3)nc2c1 (stereo not given),inactive,–
OC[C@H]1O[C@@H]2O[C@H]3[C@H](O)[C@@H](O)[C@@H](O[C@H]4[C@H](O)[C@@H](O)[C@@H](O[C@H]5[C@H](O)[C@@H](O)[C@@H](O[C@H]6[C@H](O)[C@@H](O)[C@@H](O[C@H]7[C@H](O)[C@@H](O)[C@@H](O[C@H]1[C@H](O)[C@H]2O)O[C@@H]7CO)O[C@@H]6CO)O[C@@H]5CO)O[C@@H]4CO)O[C@@H]3CO,inactive,–
Cc1cc(C)c(S(=O)(=O)NCC(c2ccco2)S(=O)(=O)c2cccs2)c(C)c1 (stereo not given),inactive,–
COc1ccc(C(=O)Nc2nc3c(s2)CCCC3)cc1Cl,inactive,–
CN1C(CC(=O)c2ccccc2)CCCC1CC(O)c1ccccc1 (stereo not given),inactive,–
COc1ccc(C(=O)O)cc1Nc1nc2ccc(C)cc2n2cnnc12,inactive,–
